IMPase inh: qHTS Assay for Identifying the Cell-Membrane Permeable IMPase Inhibitors; Inositol monophosphatase 1 (Rattus norvegicus), P97697; CHO-M1 cells, IP1 accumulation, HTRF TR-FRET ratio; inhibition (IP1 accumulation), % at 46.1 µM; 120,000 tested, under 10 active; AID 901, 2007; active = well fitted curve in the direction sought with a large enough effect in the signal ratio, not every such curve was filed as active; inconclusive = small, poorly fitted or top-dose-only effect, or a change in a side signal; inactive = no such curve, though single readings can be large or run the other way; the % refers to the signal ratio;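 note: cells stimulated with carbachol in lithium chloride buffer; plate controls were DMSO basal wells for no effect and reference inhibitor wells for full effect; higher means more IMPase inhibition seen as more IP1 and lower FRET ratio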
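Elevated IP1 in lysates lowers TR-FRET signal (665/620 ratio and 620 channel reported). Cells were CHO-M1, given carbachol (50 uM as added) plus 50mM LiCl, pH 7.4, 30 min, 37C; compounds titrated up to 46 uM; AC50 by Hill equation.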
ALDH1A1 block: qHTS Assay for Inhibitors of Aldehyde Dehydrogenase 1 (ALDH1A1). Aldehyde dehydrogenase 1A1 (Homo sapiens), P00352. Purified ALDH1A1, NADH fluorescence, propionaldehyde substrate. Potency, µM (doses to about 75.3 µM), without a hit: at the highest dose activity, negative = inhibition, hits mostly inhibitors. 220,000 tested, 7.3% active;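 note: potency is the fitted concentration of half-maximal effect; plate controls were no enzyme wells and a reference inhibitor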
Target sequence (P00352 whole entry, looked up): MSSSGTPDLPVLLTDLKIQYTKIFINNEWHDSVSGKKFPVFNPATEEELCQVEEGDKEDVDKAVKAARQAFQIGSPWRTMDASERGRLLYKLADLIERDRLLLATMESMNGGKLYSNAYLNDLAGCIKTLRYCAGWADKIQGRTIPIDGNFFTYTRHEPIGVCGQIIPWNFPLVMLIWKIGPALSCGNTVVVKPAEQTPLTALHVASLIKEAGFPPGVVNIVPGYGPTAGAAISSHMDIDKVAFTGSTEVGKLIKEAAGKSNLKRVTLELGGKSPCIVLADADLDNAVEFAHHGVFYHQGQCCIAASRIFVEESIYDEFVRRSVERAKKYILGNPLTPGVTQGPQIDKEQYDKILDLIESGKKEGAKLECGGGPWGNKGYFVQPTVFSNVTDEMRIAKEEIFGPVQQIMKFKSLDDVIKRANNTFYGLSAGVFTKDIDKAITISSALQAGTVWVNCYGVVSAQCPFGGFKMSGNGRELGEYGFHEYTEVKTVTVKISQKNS
HPGD inh: qHTS Assay for Inhibitors of HPGD (15-Hydroxyprostaglandin Dehydrogenase); 15-hydroxyprostaglandin dehydrogenase [NAD(+)] (Homo sapiens), P15428; purified HPGD, NADH fluorescence kinetic, PGE2 substrate; Potency, µM, without a hit: at the highest dose activity change, negative = inhibition, most hits filed as inhibitors; 150,000 tested, 4.3% active; AID 894, 2007; note: potency is the fitted concentration of half-maximal effect
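20 nM HPGD preincubated 15 min at room temperature with compound in 50 mM Tris-HCl pH 8, 0.01% Tween 20. Started with 1 mM NAD+ and 30 uM prostaglandin E2; NADH fluorescence (360/450 nm) read 5 times over 30-s intervals, last minus first.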
* = called active by the depositor; ? = inconclusive; . = not tested or not shown; [ ] = dose if it differs, or a comment. Hits are enriched below; roughly 9% of the tested compounds scored in any of these assays. Unless noted, calls come from the whole dose curve; as a rule, active = well fitted inhibition curve with a large enough effect (not every such curve was filed as active); inconclusive = small, poorly fitted or top-dose-only effect, or another doubt; inactive = no such curve, though single readings can be large or run the other way. Unless noted, % is set by controls: 0 for no effect and ±100 for the full control effect.

SMILES	IMPase inh	ALDH1A1 block	HPGD inh
CC(Oc1ccccc1)C(=O)N1CCN=C1SCc1ccccc1 (centres undefined)	.	-10%	.
Cc1ccc(-c2nc(CN(C)C3CCOC3)c(C)o2)s1 (centres undefined)	.	-5%	.
Cc1[nH]nc(SCC(=O)N2CCCC2)c1[N+](=O)[O-]	.	-14%	.
CC(=O)OCc1cc(-c2nn(C)c(=O)c3ccccc23)ccc1C	.	-4%	.
Cc1cccnc1CN1CCN(C(=O)CCc2nnc(CCc3ccccc3)o2)CC1	.	3%	.
CN(C)S(=O)(=O)c1cccc(NC(=O)c2cc(-c3cccs3)nn2-c2ccccc2)c1	.	22µM*	?
OC(Cn1cncn1)c1ccc(Cl)cc1Cl (centres undefined)	3	14%	-6%
CN(C)c1[nH]c(=O)c(C#N)c2c1CCN2Cc1ccccc1	18	?	13µM*
Cc1onc(-c2c(Cl)cccc2Cl)c1COC(=O)c1ccc(Cl)cc1[N+](=O)[O-]	.	-6%	.
COc1ccc2[nH]c3c(=O)n(CCCCC(=O)N4CCCC4)c(=S)[nH]c3c2c1	-18	-7%	4.5µM*
COC(=O)Cn1c(CN2CCOCC2)nc2c1c(=O)[nH]c(=O)n2C	-3	-3%	-13%
O=C1c2ccccc2-c2onc3ccc(N4CCCC4)c1c23	.	22µM*	.
CN(C(=S)Nc1ccccc1F)C1(c2ccccc2Cl)CCCCC1=O (centres undefined)	8	-13%	-9%
CCOC(=O)N1CCN(C(=O)CN(c2cccc(C)c2)S(=O)(=O)c2ccc(C)cc2)CC1	14	?	-3%
O=[N+]([O-])c1cc(-c2nnc(N3CCOCC3)c3ccccc23)ccc1N1CCOCC1	.	10µM*	.
COc1ccc(NC(=O)CCC(=O)N(Cc2ccc(OC)c(OC)c2)c2nccs2)c(OC)c1	.	-4%	.
O=C(Nc1nc2ccccc2[nH]1)c1ccc(Br)o1	.	3%	.
O=C(O)c1cc(NC(=O)C2CCCO2)cc(NC(=O)C2CCCO2)c1 (centres undefined)	?	15%	-8%
COc1cc(/C=C2\SC(=S)N(CC(=O)Nc3ccc(O)cc3)C2=O)cc(OC)c1OC	.	4%	.
CC(=O)C1C(=O)C=C(c2ccco2)CC1c1ccccc1 (centres undefined)	?	25µM*	-26%
COc1ncc2nc(CCc3ccccc3)c(=O)n(Cc3ccc(F)cc3)c2n1	.	0%	-13%
COc1ccc(-c2nc3ccccc3n3c(-c4cccc(C)c4)c4c(=O)n(C)c(=O)n(C)c4c23)cc1OC	14	.	.
CN1CCN(C2=Cc3cc(Cl)ccc3Sc3cc(F)ccc32)CC1	25	-10%	-29%
Cc1oc(=O)c(NC(=O)c2ccc(Cl)cc2)cc1C(=O)c1ccccc1	4	3.5µM*	32µM*
CC(C)(C)SCCNS(=O)(=O)c1ccc2ccccc2c1	4	15µM*	-21%
SMILES	IMPase inh	ALDH1A1 block	HPGD inh
CS(=O)(=O)N(Cc1ccco1)Cc1ccccc1Cl	3	-5%	?
O=C(O)/C=C/c1ccccc1Oc1ccc(Cl)cc1Cl	.	8%	.
CCOC(=O)C1=C(C)Nc2nnnn2C1c1ccc(OC)c(Br)c1 (centres undefined)	-2	-7%	-21%
N#CCC(=O)NNC(=S)Nc1ccccc1C(F)(F)F	.	18µM*	.
CCOC(=O)C1=C(Cc2ccc(OC)cc2)C(=O)c2ccccc2C1=O	9	?	32µM*
Cc1nc(N2N=C3/C(=C/c4ccc(F)cc4)CCCC3C2c2ccc(F)cc2)sc1C(=O)N(C)C (centres undefined)	3	?	?
CC(=O)Nc1ccc(NC(=O)CSc2ccc(-c3ccco3)nn2)cc1	.	7.1µM*	.
CC1(OC(=O)CCc2ccccc2)C(=O)C=C2C=C(c3ccc(C#N)cc3)OC=C2C1=O (centres undefined)	.	?	-4%
O=C(Nc1cccnc1)c1ccc(N2CCCC2)c([N+](=O)[O-])c1	.	7.9µM*	.
COc1ccc(S(=O)(=O)NC2CCCCC2)c(C)c1C	-8	4%	-3%
COC(=O)CC1(c2ccccc2)C(=O)c2ccccc2C1=O	1	2%	-10%
COC(=O)CN1C2=NCCCN2c2ccccc21	.	-2%	.
O=C(Nc1ccc2c(c1)CCC2)c1cc(S(=O)(=O)N2CCN(c3ccccc3)CC2)ccc1Cl	10	3%	-1%
NNC(=O)CC12CC3CC(C1)CC(n1ncnn1)(C3)C2	.	2.8µM*	2%
COCc1cc(C)nc2sc(C(=O)N3CCCCC3)c(N)c12	-2	18µM*	0.25µM*
N.N.N.N.N.N.N.N.N.N.N.N.N.N.O.O.[Ru].[Ru].[Ru]	6	.	.
Cc1ccc(C(=O)N2c3ccccc3N(Cc3ccccc3)C(=O)C2(C)C)cc1	11	2%	-12%
S=c1[nH]nc(-c2ccc3ccccc3n2)n1-c1ccccc1	-2	?	28µM*
COC(=O)c1ccc(N2CCN(S(=O)(=O)c3ccc(C)cc3)CC2)c([N+](=O)[O-])c1	14	-5%	-9%
COc1cc(C(c2sc3nc(C)nn3c2O)N2CCC3(CC2)OCCO3)cc(OC)c1OC (centres undefined)	-8	18µM*	-6%
Cc1ccc(OCc2ccc(C(=O)Nc3ccc(C(N)=O)cc3)o2)c([N+](=O)[O-])c1	.	10%	.
CCOC(=O)c1c(N)sc(C(=O)N2CCCCCC2)c1C	4	?	.
COc1cc(/C=C2\C(=O)ON=C2c2ccccc2)cc(OC)c1OC	5	?	14µM*
Cc1ccc(/C=C/C(=O)c2ccccc(=O)c2O)cc1C	.	?	-27%
O=C(Nc1ccc(OC(=O)c2cccnc2)cc1)c1cccnc1	9	12%	-4%
SMILES	IMPase inh	ALDH1A1 block	HPGD inh
Brc1ccc(OCc2nnc3n2CCC3)cc1	7	6%	-7%
O=C(Nc1ncccn1)c1ccc([N+](=O)[O-])cc1	.	-10%	.
Cc1cc(Cl)ccc1N=c1ssnc1Cl	3	1.3µM*	4.5µM*
CCN(CC)C(=O)c1ccc(-c2ccccc2)cc1	.	?	0.63µM*
COc1cccc(CN(C)C(=O)c2cccc(OC3CCN(C4CCCC4)CC3)c2)c1	.	6%	.
O=C(NCCC1=CCCCC1)Nc1ccc2nsnc2c1	.	-8%	.
CC1(C)Cc2nc3sc(C(=O)NCCO)c(N)c3cc2CO1	-10	?	-9%
CC(NC(=O)CSC1=NCCS1)c1ccccc1 (centres undefined)	-4	-1%	.
CCOC(=O)Nc1ccc(C)cc1C	-3	13%	-4%
N#CC(=C1CCCC1)c1nc(-c2ccccc2O)cs1	?	25µM*	?
Cc1ccc(COC(=O)c2[nH]c3c(c2C)C(=O)CC(c2ccc(N(C)C)cc2)C3)cc1 (centres undefined)	3	.	.
CC(=O)C1CCC2C3CCC4=CC(=O)CC[C@]4(C)[C@@]3(F)C(O)C[C@]12C (some centres undefined)	.	-5%	.
CC1(C)CC(=O)c2c(noc2-c2ccccc2)C1	0	?	22µM*
O=C(Nc1ccon1)c1ccc(Cl)s1	0	9%	18µM*
CN(CC(=O)N1CCCC1)S(=O)(=O)c1cc(Cl)ccc1Cl	-13	?	-45%

Compound activity (PubChem BioAssay)
